The values that follow come from PubChem BioAssay AID651965 (National Center for Advancing Translational Sciences (NCATS), 2013).

The whole screen tested about 340,000 compounds, of which about 6,400 (1.9%) were called active. Roughly 4% stayed inconclusive and do not appear here. The list comes from a sample in which actives are over-represented; it also holds similar structures and randomly drawn compounds. A number with no mark means an inactive call. Calls follow the shape of the dose curve; as a rule, active = well fitted falling curve with a large enough effect; inconclusive = small, poorly fitted or top-dose-only effect; inactive = no such curve, though single readings can be large or run the other way.
Potency is read from the fitted curve at half-maximal effect.

Chain of ATP-dependent Clp protease proteolytic subunit (Bacillus subtilis (strain 168)) (P80244 whole entry, looked up): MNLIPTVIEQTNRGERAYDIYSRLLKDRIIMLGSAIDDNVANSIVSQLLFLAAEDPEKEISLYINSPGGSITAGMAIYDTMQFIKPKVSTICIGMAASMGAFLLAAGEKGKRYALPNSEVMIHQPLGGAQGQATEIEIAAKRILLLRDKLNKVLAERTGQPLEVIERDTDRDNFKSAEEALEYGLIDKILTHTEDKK

This test has as its target ATP-dependent Clp protease proteolytic subunit (Bacillus subtilis (strain 168)) (UniProt P80244). Nature of the test: qHTS Assay for Activators of ClpP. Also: the source files actives as falling curves though it sought activators and does not explain the sign; nearly all actives have a fitted effect of over 65% in size. Particulars: purified B. subtilis ClpP, FRET peptide cleavage, 20 min; series mostly up to 57.5 µM; activity change, negative = active: at the top concentration. The method in brief: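 Purified B. subtilis ClpP, 10 microg/mL final in Tris/HCl pH8 with KCl, BSA, glycerol and Tween-20, cleaved an Abz/nitrotyrosine-quenched decapeptide. Fluorescence (ex 320, em 430) was read at 0 and 20 min at room temperature. Delta was normalized to 5.8 microM ADEP and DMSO/no-enzyme controls.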
(In qHTS, concentration-response curves come from the screen itself.)
As to `COc1ccc(CC(=O)Nc2ccc(C(=O)NC(C)(C)C)cc2)cc1`, the “activity change, negative = active” value is -3.23%.
On the same count and under the same terms, the result for `O=C(Cn1nc(C(F)(F)F)c2c1CCCC2)Nc1ccc(Cl)cc1` reads -1.07%; that for `COc1ccccc1CC(=O)Nc1ccc(F)cc1F`, 2.38%; that for `Cc1ccc([C@H]2N[C@]3(CCCN(CC4CCCCC4)C3=O)[C@H]3C(=O)N(Cc4ccccc4)C(=O)[C@@H]23)cc1`, 0.684%.
Regarding `COc1ccc(Cl)cc1NC(=O)C(C)N1CCc2ccccc21` (stereo not given), the Potency is 28.2 µM (active).
In the case of `CC(C)C(C)NC(=O)COc1ncnc2ccccc12` (stereo not given), the Potency is 11.2 µM (active).
Same read-out and setting: next, `Cn1c(NN)nc2sc3c(c2c1=O)CCC3`: 11.2 µM (active).
In the case of `O=C1CCCN1CCCNc1ncnc2c1[nH]c1ccccc12`, the Potency is 22.4 µM (active).
For the compound `Cc1cc(Br)cn2c(Cc3cccc(F)c3)c(-c3cccc(Br)c3)nc12`, the “activity change, negative = active” value is -2.7%.
Still for that read-out and setting: the result for `Cc1cc(C(=O)OCC(=O)N2C(C)CCCC2C)c2ccccc2n1` (stereo not given) reads -1.58%; that for `NNc1nc2c(Cl)cccc2s1`, -9.24%.
Still for that read-out and setting: next, `CCCC(=O)N1CCC1(C)C(=O)Nc1ccc(-n2cncn2)cc1` (stereo not given): -3.69%; `COc1ccc(Cn2c(=O)[nH]c3cc(C(=O)N4CCN(C(=O)c5ccco5)CC4)ccc3c2=O)cc1`: -8.08%; `O=C(NCc1ccc(Cl)cc1)c1cc(=O)nc2sc(-c3ccccc3)nn12`: -10.5%.
As for `COc1cccc(NC(=O)Nc2ccc(F)cc2)c1`, the “activity change, negative = active” value was -0.16%.
The same measure, in the same setting: the result for `CCOc1cc(C(C(=O)NCC2CCCO2)N(C(=O)Cn2nnc3ccccc32)c2cccc(OC)c2)ccc1O` (stereo not given) reads -0.295%; that for `CCN1CCN(C(=O)CN(C)S(=O)(=O)c2ccc(OC)cc2)CC1`, 1.17%.
On the same count and under the same terms, the result for `CCOC(=O)[C@]12CCCC=C1N(CCC1=CCCCC1)C(=O)[C@H](CC(=O)N1CCCCC1)C2` reads 0.0448%.
With `O=Cc1c(NCCCN2CCCC2=O)c2ccccc2[nH]c1=O`, the “activity change, negative = active” value is 1.69%.
Still for that read-out and setting: the result for `COc1ccc(C2Nc3ccccc3C(=O)N2c2ccc(F)cc2)cc1Cn1nnc2ccccc21` (stereo not given) reads 1.26%; that for `O=C(NC1CCCCCC1)C1CCN(C(=O)c2ccc(Cl)cc2)CC1`, 0.752%.
The same measure, in the same setting: next, `Cc1ccc(Nc2nc(N3CCOCC3)nc(N3CCOCC3)n2)cc1Cl`: 1.71%.
Still for that read-out and setting: the result for `Cc1cccc(C(=O)Nc2ccc3c(c2)C(=O)N(CC(C)C)C3=O)c1` reads 4.1%.
Take `Cc1nc(N2CCOCC2)nc2c1CCCC2`: the Potency was 28.2 µM (active).
For the compound `CCOC(=O)c1ccc(-n2c(CCC(=O)O)ccc2-c2ccccc2)cc1`, the “activity change, negative = active” value was -2.4%.
Take `O=C(CCC1N=C2c3ccccc3N=C(SCc3ccccc3F)N2C1=O)NCCc1ccccc1` (stereo not given): the “activity change, negative = active” value was 4.35%.
The same measure, in the same setting: the result for `N#CCCN(C(=O)Nc1ccc(Cl)c(Cl)c1)C1CCCCC1` reads -2.9%; that for `O=C(CC1Nc2ccccc2NC1=O)Nc1ccccc1` (stereo not given), -1.78%; that for `NC(=O)c1c(Nc2nc3c(F)cccc3s2)sc2c1CCCC2`, -15.4%.
Take `COc1ccc(NC(=O)c2cc(-c3ccc(C)o3)nc3ccccc23)cc1`: the “activity change, negative = active” value is -0.804%.
Still for that read-out and setting: next, `Cc1ccc(S(=O)(=O)NN=C2CC(C)(C)CC(=O)C2(C)C)cc1`: -0.103%; `Cc1cc[n+](C2CCCCC2)cc1`: -7.91%; `Cc1ccc(C2=N/C(=C\c3ccc(OS(=O)(=O)c4ccc(C)cc4)cc3)C(=O)O2)cc1`: -15.4%.
On to `CC(=O)Nc1cccc(-c2cc(NC(C)=O)c3ncc(-c4ccccc4)n3c2)c1`, for which the “activity change, negative = active” value was 5.02%.
On to `c1ccc(CCc2ccccn2)cc1`, for which the “activity change, negative = active” value was -10.1%.
Same read-out and setting: the result for `COc1ccc(S(=O)(=O)N(C)C[C@H]2OCc3cnnn3CCCC(=O)N([C@H](C)CO)C[C@H]2C)cc1` reads -2.95%; that for `CC(C)(C)NC(=O)C(CCc1ccccc1)n1c(=O)c(-c2ccccc2)nc2ccccc21` (stereo not given), -29.6%.
For the compound `CC(=O)c1ccc(S(=O)(=O)N2CCN(c3nc4c(C)c(C)ccc4cc3C#N)CC2)cc1`, the “activity change, negative = active” value is -17%.
As for `c1ccc(-c2ccnc3nc(-n4cccc4)nn23)cc1`, the Potency is 1.78 µM (active).
Turning to `O=C(OCC(=O)N1CCN(C(=O)c2ccco2)CC1)c1c(Cl)cccc1Cl`, the Potency was 31.6 µM (active).
Take `O=C(CNC(=O)c1ccco1)OCC(=O)c1ccccc1`: the Potency was 25.1 µM (active).
`Cc1ccc(N(CCC(=O)O)S(=O)(=O)c2cccc(C(F)(F)F)c2)cc1`: the Potency was 31.6 µM (active).
In the case of `O=C(COc1ccccc1Cl)N1N=C(c2cccs2)CC1c1ccco1` (stereo not given), the “activity change, negative = active” value was 4.14%.
Consider `CCOC(=O)c1cc(=O)c2ccc(OCc3ccccc3)cc2o1`, for which the “activity change, negative = active” value was -0.5%.
The same measure, in the same setting: the result for `Cn1ncc(Br)c1C(=O)NCc1cccs1` reads 2.03%.
Still for that read-out and setting: next, `CCCCN1C(=O)C(CC(=O)NCc2cccs2)CC(C(=O)N2CCCCCC2)=C1C` (stereo not given): 2.09%; `COc1ccc(NC(=O)C2(C)Cc3c(-c4ccc(C(N)=O)cc4)ccnc3O2)cc1` (stereo not given): -2.25%.
As to `CCS(=O)(=O)Nc1cccc(-c2cc(-c3ccccc3)c3cc(C)ccc3n2)c1`, the Potency was 31.6 µM (active).
As for `Cc1cc(-c2ccccc2)n2nc(-c3ccccc3)cc2n1`, the “activity change, negative = active” value is -12%.
On the same count and under the same terms, the result for `COc1ccc(NC(=O)C2Cc3c(-c4ccc(Cl)cc4)ccnc3O2)cc1` (stereo not given) reads -0.108%.
